# ABHD5 PLIN5 PPI: ABHD5-PLIN5 interaction inhibitors, primary screen, cell lysate, split luciferase complementation, luminescence | Perilipin-5 (Homo sapiens) + 1-acylglycerol-3-phosphate O-acyltransferase ABHD5 (Homo … | Split G. princeps luciferase complementation, 4 h | inhibition, % at 4 µM | 360,000 tested, 0.78% active | AID 602281, 2012;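 active = inhibition above the mean inhibition across every tested compound plus 3 SD, cut at about 22% in these data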
# m5-HT2A agonist: mouse Htr2a agonists via beta-arrestin recruitment, primary screen, cell-based, luminescence. CHO-K1 mHTR2A beta-arrestin complementation; percent of 30 µM serotonin response. 360,000 tested, 0.66% active. activation, % at 7.6 µM. 5-hydroxytryptamine receptor 2A (Mus musculus), P35363;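 active = activation above a run cutoff, the mean activation of all tested compounds plus 3 SD, cut at about 14% in these data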
# Target sequence (P35363 whole entry, looked up): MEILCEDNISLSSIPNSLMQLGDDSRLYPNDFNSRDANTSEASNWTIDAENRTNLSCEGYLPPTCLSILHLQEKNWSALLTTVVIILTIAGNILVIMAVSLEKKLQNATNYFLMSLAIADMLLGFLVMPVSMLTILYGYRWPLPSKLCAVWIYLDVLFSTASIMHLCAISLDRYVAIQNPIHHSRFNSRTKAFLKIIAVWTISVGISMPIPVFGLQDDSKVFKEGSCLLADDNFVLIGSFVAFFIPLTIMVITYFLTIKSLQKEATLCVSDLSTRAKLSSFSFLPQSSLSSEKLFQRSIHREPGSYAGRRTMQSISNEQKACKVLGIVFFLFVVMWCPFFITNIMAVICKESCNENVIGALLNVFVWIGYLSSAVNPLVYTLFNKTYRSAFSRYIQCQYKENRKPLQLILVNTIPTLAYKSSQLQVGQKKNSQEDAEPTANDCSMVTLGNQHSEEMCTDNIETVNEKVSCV
# NTR1 agonist: agonists of human NTR1, primary screen, imaging, U2OS cells, beta-arrestin-GFP, high content. activation, % at 20 µM. 330,000 tested, 0.17% active. NTR1-U2OS beta-arrestin-GFP spot imaging, agonist mode;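 active = activation at or above 40% of the spot to cytoplasm intensity ratio, with at least 20 cells analyzed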
# Exocytosis inh: LAMP-1 surface exposure blockers, TALL-104 cells – cell-based, flow cytometry, MLPCN library, primary screen | AID 651702, 2012 | TALL-104 LAMP-1 surface exposure; cells stimulated with thapsigargin and PMA | 360,000 tested, 0.66% active | inhibition, % at 10 µM;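 active = inhibition above about 55%, limit read from the data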
# B2AR ag: beta2AR agonists driving receptor internalization, primary screen, cell-based, FAP fluorogen, flow cytometry; Am2.2-beta2AR cells; response, % (concentration not given with the values); 340,000 tested, 0.43% active;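 active = response above a set limit, near 3 SD of response in nonfluorescent compounds, cut at about 42% in these data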
# Exocytosis CP01: inhibitors of lytic granule exocytosis, confirmation, TALL-104 cells, flow cytometry, Cherry Pick01; shares compounds with Exocytosis inh; LAMP-1 externalization; stimulated with PMA plus thapsigargin; 1,500 tested, 11% active; inhibition, % at 10 µM; in the data active = inhibition above about 60%
# A number is an active result; n = inactive; x = no result shown. Sampled rows, rich in hits. Any-hit rate of the full collection: about 2.3%.
SMILES,ABHD5 PLIN5 PPI,m5-HT2A agonist,NTR1 agonist,Exocytosis inh,B2AR ag,Exocytosis CP01
COCCCn1cnc2c(c1=O)c1nc3ccccc3nc1n2-c1ccc(C)cc1,n,n,n,n,n,x
CCCCCN(C(=O)CCC(=O)OCc1cc(C)ccc1C)c1c(N)n(CCCC)c(=O)[nH]c1=O,n,n,n,n,n,x
CCOC(=O)C1(CCOc2ccccc2)CCN(Cc2cccc(F)c2)CC1,n,n,n,64,n,n
Cc1n[nH]c2ccc(Br)cc2c1=O,n,n,x,n,x,x
CC(OC(=O)c1ccc2ncsc2c1)C(=O)N(C)C1CCCCC1 (configuration not stated),n,n,n,n,n,x
CCCCN(CC(O)COc1cccc(C)c1)CC(O)COc1cccc(C)c1 (configuration not stated),n,n,n,83,n,n
Cc1cccc(NC(=O)c2cc(S(=O)(=O)N3CCc4ccccc43)cn2C)c1,n,n,n,n,n,x
CCN(CC)CCN(C(=O)c1cc2ccccc2cc1OC)c1nc2ccc(OC)cc2s1,n,n,n,65,n,n
COc1cccc(C(C(=O)NCc2ccccc2)N2CCN(c3cccc(C)c3C)CC2)c1OC (configuration not stated),n,n,x,n,x,x
c1ccc(-c2nnc3ccc(N4CCCC4)nn23)cc1,n,n,n,n,n,x
CCN(CC(=O)Nc1ccc(NC(C)=O)cc1)C(=O)CCCc1nc2ccccc2c(=O)[nH]1,n,n,n,n,n,x
Cn1c(=O)c2c(nc(N3CCN(c4ccccc4)CC3)n2CCCc2ccccc2)n(C)c1=O,n,n,n,74,n,n
C=CC[C@]12C=C(OC)C(=O)C(OC)=C1O[C@@H](c1ccc3c(c1)OCO3)[C@H]2C,n,n,n,n,n,x
COc1ccc(Cl)cc1C(=O)Nc1ccccc1N1CCCCC1,n,n,n,57,n,n
CN(C)CCCNC(=S)NCC(c1ccc(Cl)cc1Cl)c1c[nH]c2ccccc12 (configuration not stated),n,n,n,92,47,77
COCCn1c(SC(C)C(=O)NCC2CCCO2)nc2sc3c(c2c1=O)CCC3 (configuration not stated),n,n,n,59,n,n
OC(COC(c1ccccc1)c1ccccc1)CN1CCN(c2ccccn2)CC1 (configuration not stated),n,n,n,n,n,x
COc1ccc(Cl)cc1C(=O)Nc1ccccc1N1CCN(C)CC1,n,n,n,n,n,x
CCOC(=O)C1(CCOc2ccccc2)CCN(Cc2cccc(OC)c2OC)CC1,n,n,n,75,n,n
Cn1c(=O)c2[nH]c(=O)[nH]c2n(C)c1=O,n,n,x,n,n,x
COc1ccc(-c2csc3ncnc(N4CCN(c5ccccc5)CC4)c23)cc1,n,n,n,70,n,n
OCCCN=c1cc(-c2ccccc2)oc2ccc(Cl)cc12,n,n,n,n,n,x
CCOC(=O)C1CCN(C(c2ccccn2)c2c(C)[nH]c3ccccc23)CC1 (configuration not stated),n,n,n,n,n,x
CCOc1ccc(C(CC(=O)O)NC(=O)C(c2ccccc2)c2ccccc2)cc1OC (configuration not stated),n,n,n,n,n,x
CNCC(O)COc1ccccc1 (configuration not stated),n,n,n,n,n,x
SMILES,ABHD5 PLIN5 PPI,m5-HT2A agonist,NTR1 agonist,Exocytosis inh,B2AR ag,Exocytosis CP01
COc1ccc(NC(=O)C2(C)CCN2Cc2ccc(OC)c3ccccc23)cc1OC (configuration not stated),n,n,x,n,x,x
Cc1cc(C)nc(/N=C(\N)Nc2cccc(OCc3ccccc3)c2)n1,n,n,n,85,n,n
COc1ccc(/C=C/c2onc(C)c2S(=O)(=O)N2CCC(C(=O)N3CCC(C)CC3)CC2)cc1,n,n,n,76,n,n
COC(=O)c1cn(C(=O)c2ccc(OC)cc2)c2ccccc12,n,n,n,70,n,n
CCCCCCSc1ccc(-c2nc3ccccn3c2NCCCC)cc1,n,n,n,70,n,n
CCOc1ccc(CN(C)CC(O)COC(c2ccc(OC)cc2)c2ccc(OC)cc2)cc1 (configuration not stated),n,n,n,69,n,n
COc1ccc(C=NNC(=O)c2ccccc2OCc2ccc(F)cc2)c(OC)c1,n,n,n,n,n,x
N#C/C(=C\c1ccncc1)c1nc2ccccc2o1,n,n,n,n,n,x
Cc1cccc2c1-c1sc(C(=O)NCCCN3CCC(C)CC3)cc1CO2,n,n,n,79,n,n
CN=c1scc(-c2ccccc2F)n1/N=C/c1ccc[nH]1,n,n,n,n,n,x
COc1cc(C=C2CN(C)C(=O)C2=O)ccc1O,n,n,x,n,x,x
Cc1ccc(NC(=O)CSc2nnc(-c3cnccn3)n2Cc2ccco2)cc1,n,n,n,n,n,x
COC(=O)c1ccc(NCc2c(O)ccc(O)c2Br)cc1Cl,n,n,x,98,n,80
O=C(COc1cc(Cl)c(Cl)cc1Cl)Nc1ccncc1,n,n,n,n,n,x
CCCCN(CCCC)c1nc(-c2ccncc2)nc2ccccc12,n,n,n,93,n,68
O=C(Nc1cccc(-c2csc(Nc3cccc(C(F)(F)F)c3)n2)c1)c1ccccc1,n,n,n,75,n,n
CC1CC(=O)N(CC(=O)NCc2ccc(F)cc2)c2ccccc2S1(=O)=O (configuration not stated),n,n,n,n,n,x
O=C(Nc1ccccc1N1CCCCC1)c1cccc(OC(F)F)c1,n,n,n,99,n,n
Cc1cc(Cl)ccc1OC(C)C(=O)NCCCn1ccnc1 (configuration not stated),n,n,n,n,n,x
COC(=O)c1c(NC(=O)c2ccccc2OC)sc(C(=O)N2CCOCC2)c1C,n,n,n,68,n,n
COCCOC(=O)C1=C(C)NC(=O)NC1c1cn(-c2ccccc2)nc1-c1cccs1 (configuration not stated),n,n,n,n,n,x
CN[C@H](C)C(=O)NC[C@H]1O[C@@H](n2ccc(N)nc2=O)[C@H](O)[C@@H]1O,n,n,x,n,x,x
COc1ccc(CCNC(=O)c2cc(C3CC3)nc3c2cnn3C(C)C)cc1,n,n,n,n,n,x
CN(C)CCCN1c2ccc(O)cc2Sc2ccc(Cl)cc21,n,n,x,n,x,x
CCCCc1ccc(NC(=O)CSc2nc(=O)n(CCN(CC)CC)c3c2CCC3)cc1,n,n,n,84,n,n
CCOC(=O)C1(CCOc2ccccc2)CCN(Cc2ccccc2O)CC1,n,n,x,56,n,n
Cn1c(-c2ccc(Cl)nc2)nc2cc(Cl)ccc21,n,n,n,n,n,x

# High-throughput results deposited in PubChem BioAssay by several laboratories.
